Molecules are shown by their SMILES. Potency and affinity values are given separately. A number with no mark means an inactive call.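 Rule for the calls: active = viability loss with fitted half-maximal dose at or below ten times the top valid dose; inconclusive = flat loss of 30 to 70 percent, or a poor fit; inactive = flat within 30 percent, weak potency, or rising signal.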

The nature of the test: viability loss in BJeLR (HRASV12) cells, primary screen, Ras selective lethality project, cell-based, Alamar Blue, dry powder (AID 493045). As to conditions: BJeLR (HRASV12) fibroblasts viability, 48 h; series mostly up to 45 µM; activity change, negative = viability loss: at the top concentration. Background: The colour change of resazurin is a common sign of viable cells or microbes.
`O=C(c1[nH]ncc1[N+](=O)[O-])N1CCN(C(c2ccccc2)c2ccccc2)CC1`: the “activity change, negative = viability loss” value is 0.972%.

Take `COc1ccc(N(C(=O)CSc2ncccn2)C(C(=O)NCCc2ccccc2)c2cccs2)cc1Cl` (stereo unspecified): the “activity change, negative = viability loss” value is 13.6% [at 38 µM].

`COc1ccc(N(C(=O)[C@@H](C)Cl)C(C(=O)NCCc2ccccc2)c2cccs2)cc1Cl` (stereo partly specified): the “activity change, negative = viability loss” value is -1.18%.

`COc1ccc(N(C(=O)CO)C(C(=O)NCCc2ccccc2)c2cccs2)cc1Cl` (stereo unspecified): the “activity change, negative = viability loss” value was 4.42%.

For `CCC(=O)N(c1ccc(OC)c(Cl)c1)C(C(=O)NCCc1ccccc1)c1cccs1` (stereo unspecified), the “activity change, negative = viability loss” value is 0.399%.

With `COCC(=O)N(c1ccc(OC)c(Cl)c1)C(C(=O)NCCc1ccccc1)c1cccs1` (stereo unspecified), the “activity change, negative = viability loss” value was 1.62%.
